In PubChem BioAssay AID720518 (National Center for Advancing Translational Sciences (NCATS), 2013):
Records with an inconclusive call do not appear. Values without a mark were called inactive. Calls follow the shape of the full dose curve.

Assay: qHTS for Inhibitors of Cell Surface uPA Generation: Wild-type Protective Antigen (WT-PrAg) Counterscreen for Cherry-picked Compounds; also: 0% is about no effect
Conditions: cells, WT protective antigen toxicity counterscreen; series mostly up to 115 µM; activity (protection): at the top concentration

SMILES	activity (protection) [%]
Cc1ccc(C2=NS(=O)(=O)N(C)C(C(=O)NC3CCCC3)=C2)cc1	-0.662
O=C(/C=C/c1ccc(O)c(O)c1)O[C@@H]1C[C@](O)(C(=O)O)C[C@@H](O)[C@H]1O	-0.319
CCOC(=O)CN1C(=O)N[C@@H](c2ccccc2)C(C(C)=O)=C1C	0.206
Cc1cnc(CNC(=O)C2CCC(=O)N(CCc3cccc(F)c3)C2)[nH]1 (stereo not given)	-0.804
O=C(NCCCn1ccnc1)C(=O)NCC(c1cccnc1)N1CCN(c2ccc(F)cc2)CC1 (stereo not given)	0.272
CC(=O)N1CCN(C(=O)CSc2cc(C)c(Br)cc2C)CC1	-0.948
COc1ccc(N(CN2C(=O)c3ccccc3C2=O)C(=O)C(C)C)cc1	-0.0709
Cc1cnc(CNC(=O)CC2C(=O)NCCN2Cc2ccccc2C(F)(F)F)cn1 (stereo not given)	0.0975
Cc1ccccc1S(=O)Cc1ccc(C(=O)N2CCN(C(=O)c3ccco3)CC2)o1 (stereo not given)	-0.657
CSc1nc(N)nc2c1ncn2CC(=O)NCC1CCCO1 (stereo not given)	0.724
O=C(O)C(Nc1nc(C(F)(F)F)nc2ccccc12)c1ccccc1 (stereo not given)	1.14
CCCCn1c(C2CCCCC2)nc2cc3[nH]c(=O)c(C(C)C)nc3cc21	-2.19
NS(=O)(=O)c1ccc(CCNC(=O)c2ccc(Cl)s2)cc1	0.393
Cc1ccc2[nH]c(CN3CCN(C)C(CCO)C3)c(C)c2c1 (stereo not given)	6.95
O=S(=O)(/N=C(/c1ccccc1)N1CCOCC1)c1ccc(F)cc1F	0.385
O=C(C[n+]1ccccc1)Nc1ccccc1C(F)(F)F	0.0894
Cc1ccc(S(=O)(=O)N2CCC(C)CC2)cc1	0.504
CCNC(=S)NNC(=O)c1ccncc1	-1.28
Cc1cccc(C(=O)NCC(=O)OCC(=O)NC2CCCCCCC2)c1	0.954
Cc1cc(C)n2nc(CNS(=O)(=O)c3ccc(F)c(C)c3)nc2n1	-0.539

SMILES	activity (protection) [%]
COc1cccc2c1Oc1ncccc1N(C(=O)CCC(=O)NCc1ccc(C)cc1)C2	-0.223
CCCCCCCCCOC(=O)C1N2C(=O)[C@@H](NC(=O)COc3ccccc3)[C@H]2SC1(C)C (stereo not given in full)	-2.25
O=C(COC(=O)Cn1cnc2ccccc21)NCc1ccc(F)cc1	0.472
O=C(CN(c1ccccc1F)S(=O)(=O)c1ccccc1)Nc1ccc2c(c1)OCCO2	-2.31
Cc1ccc(C(O)(COC(=O)C(C)C)COC(=O)C(C)C)c(O)c1	-1.61
C[C@@H](CSc1ccccc1)CN1CC[C@H](O)CCC1=O	0.0232
CCc1ccc(NCc2nc(-c3ccccc3)no2)cc1	0.157
O=C(c1cc([N+](=O)[O-])cc([N+](=O)[O-])c1)N(c1ccccn1)c1ccccn1	-0.695
CCC(CC)Nc1ccc(C(CC(N)=O)NC(=O)Cc2ccc(Br)cc2)cc1[N+](=O)[O-] (stereo not given)	-2.11
CCC1=NN(C(=O)C(=O)Nc2ccc(OC)cc2)C(O)(C(F)(F)F)C1 (stereo not given)	-0.449
CC(CCc1ccccc1)NC(=O)c1ccc(NC(=O)c2cccc(Br)c2)cc1 (stereo not given)	-0.0435
Cc1cccc(NC(=O)c2cc3c(=O)n4ccccc4nc3s2)c1	0.263
COCCN1C(=O)C(=O)/C(=C(/O)c2ccc(S(=O)(=O)N3CCOCC3)cc2)C1c1cccc([N+](=O)[O-])c1 (stereo not given)	-1.23
CN(CC(=O)NCCCn1ccnc1)S(=O)(=O)c1ccc(Cl)cc1	0.0947
CCOC(=O)C(CC)n1cnc2c(nnn2-c2ccccc2)c1=O (stereo not given)	0.222
CCN(CC)S(=O)(=O)c1ccc(C(=O)Nc2nnc(COC)o2)cc1	-0.774
O=C(CSc1ccc(Cl)cc1)N1CCCC1	-1.93
O=C(CNS(=O)(=O)c1ccc(F)cc1)Nc1ccccc1	-0.098
O=[N+]([O-])c1ccc(C[n+]2cccc(O)c2)cc1	-1.12
COc1ccc(NC(=O)CC(C)CC(=O)NCc2ccccc2)c(OC)c1 (stereo not given)	0.516
